# High-throughput results as filed in PubChem BioAssay.
# RORg inh = ROR gamma (mouse) transcription inhibition. P51450. Drosophila S2 Gal4-RORgamma UAS-luciferase reporter, 20 h. Potency, µM (doses to about 53.6 µM), for inactives: at the top dose activity change, negative = inhibition, hits mostly inhibitors. hit rate 5.4% among 310,000. AID 2551; note: potency is the fitted concentration of half-maximal effect; nearly all actives have a fitted effect of over 60% in size
# Target sequence (P51450 whole entry, looked up, the tested form may be a part): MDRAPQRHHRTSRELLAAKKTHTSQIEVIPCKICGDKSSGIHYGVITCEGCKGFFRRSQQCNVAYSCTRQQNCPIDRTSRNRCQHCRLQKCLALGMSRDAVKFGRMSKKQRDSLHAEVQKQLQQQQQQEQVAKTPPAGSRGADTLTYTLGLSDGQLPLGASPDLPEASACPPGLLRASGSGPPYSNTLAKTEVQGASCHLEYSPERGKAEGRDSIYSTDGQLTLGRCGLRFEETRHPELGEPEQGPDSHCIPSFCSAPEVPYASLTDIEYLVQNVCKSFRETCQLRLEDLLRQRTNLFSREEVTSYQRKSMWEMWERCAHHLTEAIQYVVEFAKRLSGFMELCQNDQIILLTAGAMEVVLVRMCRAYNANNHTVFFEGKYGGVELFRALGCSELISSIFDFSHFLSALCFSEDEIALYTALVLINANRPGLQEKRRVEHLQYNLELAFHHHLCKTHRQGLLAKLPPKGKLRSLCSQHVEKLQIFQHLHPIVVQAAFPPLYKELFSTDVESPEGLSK
#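 In this cell-based reporter format, copper sulfate (700 uM final) drives Gal4–ROR gamma fusion expression from a metallothionein promoter in Drosophila Schneider cells; compounds preincubated 1 hr, reporter read after 20 hr at ambient temperature.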
# DT40 TDP1 no CPT = qHTS for Inhibitors of human tyrosyl-DNA phosphodiesterase 1 (TDP1): qHTS in cells in absence of CPT | hit rate 15% among 420,000 | Potency, µM (series often up to 46.2 µM), for inactives: at the top dose activity change, negative = growth inhibition, usual class: inhibitors | DT40 Tdp1-/- hTDP1 cells, no CPT, ATP luminescence, 48 h; note: potency is the fitted concentration of half-maximal effect; nearly all actives have a fitted effect of over 55% in size
#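 Luminescent ATP content (CellTiter-Glo) served as the growth readout. Knockout chicken DT40 cells expressing human TDP1 were exposed to compounds without camptothecin for a minimum 48 hr at 37 °C.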
# Gal4-VP16 FLuc = inhibits Gal4-VP16 luciferase reporter, ROR gamma counter-screen | hit rate 3.5% among 310,000 | AID 2546 | Drosophila S2 Gal4-VP16 UAS-luciferase, luminescence, 20 h | Potency, µM (top dose mostly 53.6 µM), for the others: at the top dose activity, negative = inhibition, most hits filed as inhibitors;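 note: Gal4-VP16 expression switched on by copper sulfate through the metallothionein promoter; potency is the fitted concentration of half-maximal effect; nearly all actives have a fitted effect of over 50% in size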
# ELG1 repair inh = ELG1-dependent DNA repair inhibition. HEK293T ELG1-luciferase reporter, luminescence, 16 h; DNA damage induced by 5-fluorouridine. Potency, µM (top dose mostly 46.1 µM), inactives show at the top dose activity change, negative = inhibition, hits mostly inhibitors. hit rate 2.3% among 330,000. AID 504467; note: potency is the fitted concentration of half-maximal effect; nearly all actives have a fitted effect of over 55% in size
#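 Step one: seed 2,000 cells per well. Step two: pin-transfer compound or DMSO alongside 5-fluorouridine. Step three: incubate 16 hr, 37 °C, 5% CO2. Step four: add ONE-Glo, wait 30 min, read luminescence.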
# IL-1B inflam inh = inhibitors of inflammasome signaling (IL-1 beta secretion). activity change, % at 57.5 µM. THP-1 LPS/ATP IL-1B secretion, AlphaLISA, 16 h; hits give low values. hit rate 4.7% among 360,000; in the data active = activity change below about -50%; inconclusive = mostly about -30% to -49%
#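 Secreted IL-1B measured by AlphaLISA bead assay after 16 h compound exposure of THP-1 cells; compounds (final up to 57.5 uM) added 1 h before LPS (250 ng/mL) and ATP (1.25 mM) stimulation; lower signal means less secretion.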
# TDP1 cell CPT = growth inhibition of DT40 Tdp1-/-;hTDP1 cells with camptothecin (screen for TDP1 inhibitors). chicken DT40 Tdp1-/-;hTDP1 cells + 20 nM CPT, ATP luminescence, 48 h. Potency, µM (highest dose often 46.2 µM), inactives show top-dose activity change, negative = growth inhibition, most hits filed as inhibitors. hit rate 12% among 420,000. AID 686979; note: potency is the fitted concentration of half-maximal effect; nearly all actives have a fitted effect of over 55% in size
#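 Chicken DT40 Tdp1-/- cells stably complemented with human TDP1 were seeded at 400 cells/well in medium containing 20 nM camptothecin, exposed to pin-transferred compounds, and grown at 37 °C for at least 48 hr. Viability was read as ATP luminescence.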
# The depositor's hits bear a star; ? = inconclusive; . = not tested or not shown; [ ] = remark or other dose. Compounds with a hit are over-represented: about 21% of the library has one in this group of screens. Unless noted, calls come from the whole dose curve; as a rule, active = well fitted curve in the direction sought with a large enough effect; inconclusive = small, poorly fitted or top-dose-only effect, or another doubt; inactive = no such curve, though single readings can be large; an effect the other way counts as inactive or inconclusive. % is set by controls: 0 for no effect and ±100 for the full control effect.
SMILES,RORg inh,DT40 TDP1 no CPT,Gal4-VP16 FLuc,ELG1 repair inh,IL-1B inflam inh,TDP1 cell CPT
CCOC(=O)c1sc2nc(Cc3ccc(Cl)cc3)[nH]c(=S)c2c1C,2.8µM*,?,?,-9%,16,?
COc1ccc(NC(=O)c2ccco2)cc1NC(=O)c1ccc(OC(C)C)cc1,.,21µM*,.,.,.,?
CC(C)=CCC/C(C)=C/CNC(=O)C[C@H]1C[C@H](C(=O)N2CCOCC2)[C@@]2(CCC3CCCC3)c3[nH]c4cc(-c5ccco5)ccc4c3CCN2C1=O,.,?,.,-14%,-22,18µM*
COc1cc(CNc2ccc(N3CCOCC3)cc2)cc(Br)c1OC,13%,16µM*,?,?,-15,?
CC/C(=C/c1ccccc1)c1cccc2[nH]c3c(OC)cccc3c12,18%,?,-4%,-21%,4,21µM*
CCOC(=O)C1(C)C=C(Nc2ccc(C(=O)O)cc2)C(=O)N1c1ccc(C(=O)O)cc1 (stereo unspecified),.,4%,.,.,.,24%
COc1ccc(CNC(=O)N2CCN(c3cccc(Cl)c3)CC2)cc1OC,35%,?,4%,0%,-16,?
C=C1C=C(C)n2ncc(C(=O)Nc3ccc(F)cc3F)c2N1,.,4%,.,.,.,1%
O=C(N/N=C/c1ccccc1O)c1cc(=O)[nH]c2ccccc12,7.9µM*,.,?,-6%,.,.
O=C(NC1CC1)C1=C[C@H](c2coc3ccccc3c2=O)C[C@H](OCc2ccc(CO)cc2)O1,.,-15%,.,.,24,-14%
Cc1[nH]c(=O)nc(NN=Cc2ccc(Cl)cc2)c1C(=O)Nc1ccc(Cl)cc1,.,?,.,.,7,-27%
CC(C)(C)OC(=O)N1Cc2ccccc2C[C@H]1C(=O)NC1CCCC1,-5%,-7%,4%,-2%,-24,10%
COc1ccc(-c2cc(C(=O)Nc3nc4ccccc4s3)c3ccccc3n2)cc1OC,-30%,?,-4%,15µM*,-15,15µM*
NC(=S)N/N=C\c1ccc(-c2cccc(Cl)c2Cl)o1,0.89µM*,4.6µM*,1.1µM*,?,0,5.2µM*
Cc1cc(CNC(=O)COc2ccc(F)cc2)c2ccccc2n1,?,21µM*,-16%,?,25,?
O=C(O)CCc1ncc(C(F)(F)F)cc1Cl,26%,-4%,12%,5%,-1,-8%
COc1ccc(Oc2ncc3nc(C)c(=O)n(C4CC4)c3n2)cc1,-3%,?,9%,.,.,?
Cc1cc(O)c(C(C)(C)C)cc1Sc1cc(C(C)(C)C)c(O)cc1C,10µM*,.,?,.,.,.
Cc1ccc(CN2CCN(Cc3ccc(-n4cccn4)cc3C)CC2CCO)cc1 (stereo unspecified),?,?,-5%,?,-8,?
Cc1cccc(C(=O)N2CCC(=O)N([C@H](COCc3cccc(Cl)c3)Cc3ccccc3)CC2)c1,15%,18µM*,-2%,.,-11,23µM*
Nc1c(N2CCN(c3ccccc3)CC2)c2ccccc2oc1=O,9%,?,-9%,18µM*,-22,?
CCCCN(C=O)c1c(CC)nc2c(OCC(=O)N3CCOCC3)cccn12,.,-7%,.,.,15,-9%
COc1ccc(Cl)cc1NC(=O)COC(=O)CC(C)(C)CC1=NS(=O)(=O)c2ccccc2N1,.,21µM*,.,.,.,?
O=C(OCc1c(Cl)nc2sccn12)c1cc2c(s1)CCCC2,10%,?,5%,14%,-14,14µM*
COc1cnn(-c2cccc(Cl)c2)c(=O)c1Cl,.,?,.,.,-5,?
SMILES,RORg inh,DT40 TDP1 no CPT,Gal4-VP16 FLuc,ELG1 repair inh,IL-1B inflam inh,TDP1 cell CPT
CCOc1ccc(NC(=O)CN(C)C(=O)c2ccccc2Cc2ccccc2)cc1OCC,.,9.2µM*,.,?,1,15µM*
Cc1ccccc1CC1(CO)CCCN(Cc2c(C)nn(C)c2Cl)C1 (stereo unspecified),1%,?,-7%,13%,-13,19%
O=C(NCCc1ccccc1)c1ccc(CS(=O)Cc2ccc(Cl)cc2)o1 (stereo unspecified),40%,?,-8%,9%,-8,?
Cc1ccc(NC(=O)CN(C)C(=O)COc2ccc(Br)cc2)cc1,.,-16%,.,.,-15,-18%
CCN(CC(=O)Nc1ccc2c(c1)OCCO2)C(=O)c1ccc(CS(C)(=O)=O)cc1,.,2%,.,?,25,-7%
O=c1c2c(nc3cc(-c4ccccc4)[nH]n13)CCC2,-36%,-5%,-7%,?,19,5%
CC1=C(C(=O)Nc2ccccc2)C(c2ccc(Br)cc2)n2nc(CCCO)nc2N1 (stereo unspecified),.,3%,.,.,.,-4%
Clc1ccc(CN2CCc3nc(Nc4ccc5c(c4)OCCO5)ncc3C2)cc1,.,13µM*,.,.,.,16µM*
COc1cc(/C=C/C(=O)NCCc2ccc(S(N)(=O)=O)cc2)ccc1OCC#N,-2%,-29%,2%,1%,10,18µM*
Cc1cnc(CNc2nc(-c3c(C)noc3C)nc3ccccc23)cn1,-29%,2%,-5%,.,.,1%
CCC(=O)Nc1cccc(-c2nc3ccc(C)cc3o2)c1,?,?,?,?,-23,0%
COc1cccc(N2CCN(Cc3cccnc3)CC2)c1,-24%,-12%,-1%,2%,0,1%
Cc1ccc(NC2=C(Cl)C(=O)OC2OC(=O)c2ccco2)cc1C (stereo unspecified),-22%,?,?,-17%,-87*,?
O=C(Nc1nccs1)C1CC=CCC1C(=O)OCC(F)(F)C(F)F (stereo unspecified),.,0%,.,17%,10,1%
CCOC(=O)C1CCCN(c2nc3ccccc3nc2C(C#N)C(=O)OC(C)C)C1 (stereo unspecified),-29%,?,-2%,-13%,0,?
Cc1ccccc1C(OCCN(C(C)C)C(C)C)c1ccccc1 (stereo unspecified),-20%,?,-1%,?,-53*,?
CCc1nc(C)c(C(=O)N2CCCC(C(=O)Nc3cccc(-c4cccc(C)c4)c3)C2)o1 (stereo unspecified),?,10µM*,?,?,-82*,13µM*
COc1ccc(CNc2nc(-c3ccco3)nn2C(=O)CC(C)C)cc1,.,-13%,.,.,.,-23%
CCOC(=O)c1c(C)c(C)n(Cc2cccc(OC)c2OC)c1C,5%,23µM*,3%,0%,-11,?
O=C(NN1CCOCC1)c1cc(-c2cccs2)nc2ccccc12,0%,?,-16%,-11%,-5,-17%
